The values that follow come from PubChem BioAssay (NCATS).

Inconclusive results are not listed. Unmarked numbers belong to inactive results. Calls of active or inactive are those of the source. The call rests on the fitted dose curve; in most records, active means well fitted curve in the direction sought with a large enough effect; inconclusive means small, poorly fitted or top-dose-only effect, or another doubt; inactive means no such curve, though single readings can be large; an effect the other way counts as inactive or inconclusive.

Assay [1] addresses Cellular tumor antigen p53 (Homo sapiens) (UniProt P04637). The assay is described as follows: Primary qHTS for small molecule compounds that upregulate eGFP-tagged delta133p53alpha (in N-terminal) cells. (AID 2060322). Further: nearly all actives have a fitted effect of over 75% in size. Further: potency means the concentration at half of the fitted maximal effect.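 On activation: cells pre-induced with doxycycline then dosed without doxycycline; series mostly up to about 56 µM; 0% = DMSO vehicle and 100% = reference activator.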 Conditions: NCI-H358 eGFP-delta133p53alpha fluorescence, 24 h; activation: active compounds read high. The essentials:
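NCI-H358 cells pre-induced 24 h with 10 ng/ml doxycycline for eGFP-delta133p53alpha, plated dox-free and exposed 24 h at 37C to titrated compounds. Fixed, Hoechst-stained; gated GFP peak intensity by laser scanning cytometry, normalized to DMSO (0%) and 57.5 uM 5-azacytidine (100%).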

Assay [2] has as its target Aldehyde dehydrogenase, mitochondrial (Homo sapiens) (UniProt P05091). In words: qHTS for Inhibitors of the Aldehyde Dehydrogenase Family (ALDH2) Primary screen (AID 2061308).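 Further: plate controls were vehicle for no effect and reference inhibitor for full effect; nearly all actives have a fitted effect of over 55% in size.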 For orientation: Quantitative high-throughput screening tests each substance at several concentrations.
Assay [3] deals with Retinaldehyde dehydrogenase 3 (Homo sapiens) (UniProt P47895). The assay is described as follows: qHTS for Inhibitors of the Aldehyde Dehydrogenase Family (ALDH1A3) Primary screen (AID 2061315).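 Further: plate controls were DMSO vehicle for no effect and reference inhibitor for full effect.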

Sequence of Cellular tumor antigen p53 (Homo sapiens) (P04637 whole entry, looked up): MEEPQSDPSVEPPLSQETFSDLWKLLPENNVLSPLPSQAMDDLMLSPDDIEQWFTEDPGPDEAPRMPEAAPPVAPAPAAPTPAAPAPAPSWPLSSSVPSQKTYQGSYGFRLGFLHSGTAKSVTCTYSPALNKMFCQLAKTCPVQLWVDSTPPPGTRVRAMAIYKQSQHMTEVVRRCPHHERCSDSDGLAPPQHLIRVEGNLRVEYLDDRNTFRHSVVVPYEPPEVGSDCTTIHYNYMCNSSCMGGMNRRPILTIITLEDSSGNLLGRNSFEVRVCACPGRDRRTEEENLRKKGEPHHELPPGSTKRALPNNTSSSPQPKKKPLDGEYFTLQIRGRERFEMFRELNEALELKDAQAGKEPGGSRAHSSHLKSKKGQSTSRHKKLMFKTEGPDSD

Consider `CN(C)CCn1cc(S(=O)(=O)c2cccc(F)c2)c2cccnc21`, for which, in assay [1], the activation was -7.16%. For the same compound, the Potency entry in assay [2] and in assay [3] was “inactive” each time.
Consider `COc1c2c(c(C)c3c1C(=O)OC3)OC1(C)CC(O)C(C(C)(C)O)C(C)(CCC(=O)O)C1C2` (centres undefined), for which the activation in assay [1] was 8.4%. The Potency entry in assay [2] and in assay [3] was “inactive” each time.
Take `CCCCn1c(-c2ccccc2)nc(-c2ccccc2)c1CN(Cc1ccc2c(c1)OCO2)Cc1ccc2c(c1)OCO2`: the activation in assay [1] was -10%. In addition, the Potency result in assay [2] and in assay [3] was “inactive” each time.
Regarding `Nc1nc(Nc2ccc3c(c2)CCC(N2CCCC2)CC3)nn1-c1cc2c(nn1)-c1ccccc1CCC2` (centres undefined), in assay [1], the Potency is 26.9 µM (active). For the same compound, the Potency entry in assay [2] and in assay [3] was “inactive” throughout.
For the compound `CC1(C)CCCC2(C)C1CC(=O)C13CC(CCC12)C(O)(CO)C3` (centres undefined), in assay [1], the activation was -7.63%. In addition, the Potency entry in assay [2] and in assay [3] was “inactive” each time.
In the case of `C=C1CCC(OC(C)=O)C2(C)CC3(O)OC(=O)C(C)=C3CC12` (centres undefined), in assay [1], the activation was -2.29%. The Potency result in assay [2] and in assay [3] was “inactive” throughout.
On to `CC1(C(=O)O)CCCC2(C)C3=CCC4CC3(CCC12)CC4CO` (centres undefined), for which, in assay [1], the activation is 3.82%. Moreover, the Potency result in assay [2] and in assay [3] was “inactive” in each case.
As for `C/C1=C\CC[C@]2(C)O[C@@H]2[C@H](O)[C@H](C(C)C)[C@H](OC(=O)/C=C/c2ccccc2)C1`, the activation in assay [1] is 6.25%. Further, the Potency entry in assay [2] and in assay [3] was “inactive” throughout.
